Bioassay records from PubChem BioAssay.
This is a sample that favours compounds with a hit; in the whole collection about 9.3% have one here.
FMDV inh: High Throughput Screening for Foot and Mouth Disease Virus Antivirals. hit rate 1.2% among 410,000. AID 1159524, 2015. FMDV antiviral cell-based qHTS. Potency, µM (doses to about 57.9 µM), without a hit: at the top dose activity change, negative = inhibition, most hits filed as inhibitors; calls by dose curve; tested in HEK293T cells; note: read-out not given here; potency is the fitted concentration of half-maximal effect; nearly all actives have a fitted effect of over 45% in size
HCMV antiviral: qHTS Assay for inhibitors of the human cytomegalovirus (HCMV) | hit rate 4.5% among 410,000 | activity change, negative = inhibition, % at 57.5 µM | HFF cells, HCMV-luciferase reporter, 72 h; stronger effect = lower value | AID 1259415, 2018; in the data active = activity change below about -60%; inconclusive = no clear call, values can overlap the other calls; inactive = above about -39%
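Two-dose cell screen: HFF monolayers treated with compounds and infected with luciferase-expressing HCMV at 1 PFU/cell, 72 h at 37C, then lysed for luciferase measurement.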
VACV Venus inh: qHTS for Stage-Specific Inhibitors of Vaccinia Orthopoxvirus: Venus Reporter Primary qHTS; Vaccinia virus Venus reporter expression, fluorescence; Potency, µM (top dose mostly 36.5 µM), for inactives: at the highest dose activity change, negative = inhibition, most hits filed as inhibitors; hit rate 0.46% among 330,000; AID 720580, 2013; calls by dose curve; tested in A549 cells; note: potency is the fitted concentration of half-maximal effect; nearly all actives have a fitted effect of over 30% in size
HCV inh: qHTS Assay for Inhibitors of Hepatitis C Virus (HCV). Huh7.5.1 HCVcc-Cre infection, luciferase reporter, 44 h. Potency, µM (top dose mostly 41.8 µM), for the others: at the top dose activity change, negative = inhibition, usual class: inhibitors. hit rate 3.4% among 340,000; note: potency is the fitted concentration of half-maximal effect
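Seed cells (1,000/well) for 4 h; treat with compound and infect with HCVcc-Cre, moi about 0.5. Incubate 44 h, then detect luciferase activity.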
Sm TGR block: qHTS Assay for the Inhibitors of Schistosoma Mansoni Peroxiredoxins; Schistosoma mansoni thioredoxin glutathione reductase (TGR), Q962Y6; purified TGR, DTNB reduction, TNB absorbance 405 nm; Potency, µM (doses to about 114 µM), without a hit: at the highest dose activity change, negative = inhibition, actives largely listed as inhibitors; hit rate 3% among 360,000; note: potency is the fitted concentration of half-maximal effect; nearly all actives have a fitted effect of over 60% in size
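TGR 20 nM + NADPH 100 uM (dispensed conc.), cpd preinc 15 min RT; start with NADPH (500 uM addition) then DTNB (15 mM addition). Kinetic TNB absorbance, 405 nm filter. Four-parameter Hill fit across titration.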
Vaccinia mCherry: qHTS for Stage-Specific Inhibitors of Vaccinia Orthopoxvirus: mCherry Reporter Primary qHTS. Vaccinia virus mCherry reporter infection, fluorescence. hit rate 0.63% among 310,000. Potency, µM (highest dose often 36.5 µM), inactives show at the top dose activity change, negative = inhibition, most hits filed as inhibitors. AID 720579, 2013; calls by dose curve; tested in A549 cells; note: potency is the fitted concentration of half-maximal effect; nearly all actives have a fitted effect of over 35% in size
Starred values were filed as active, the others as inactive; i = inactive; ? = inconclusive; · = no result shown; + = active, no number; ! = repeats disagree; [ ] = dose if it differs, or a comment. Unless noted, calls come from the whole dose curve; as a rule, active = well fitted curve in the direction sought with a large enough effect; inconclusive = small, poorly fitted or top-dose-only effect, or another doubt; inactive = no such curve, though single readings can be large; an effect the other way counts as inactive or inconclusive. % is set by controls: 0 for no effect and ±100 for the full control effect.

SMILES	FMDV inh	HCMV antiviral	VACV Venus inh	HCV inh	Sm TGR block	Vaccinia mCherry
O=C(/C=C/c1ccccc1O)c1ccco1	?	-17.4	12.6µM*	21.3%	?	?
C=CCn1cnnc1SCC(=O)N(C)CC1COc2ccccc2O1 (stereo unspecified)	0.1%	?	-11.3%	3.4%	·	-25.8%
Cc1ccc(C(=O)N[C@H](C(=O)OCC(=O)c2ccc[nH]2)C(C)C)cc1	-16.9%	25.1	-9.3%	28.9%	2.8%	i
CCc1ccccc1NC(=O)c1cc(S(=O)(=O)N2CCc3ccccc32)cn1C	?	4.1	-17.8%	4.9%	3.6%	-14.0%
CCOc1ccc(NC(c2ccccn2)c2oc(CO)cc(=O)c2O)cc1 (stereo unspecified)	51.6%	-25.4	-5.3%	-6.3%	10µM*	32.3%
CCc1[nH]c(=O)[nH]c1C(C)S(=O)(=O)c1ccc(C)cc1 (stereo unspecified)	-16.6%	17.9	-3.1%	-4.2%	0.282µM*	i
COc1ccc(N2CCN(c3ccnc4cc(Cl)ccc34)CC2)cc1	?	?	-1.7%	?	-5.3%	?
COc1ccc(Cl)cc1NC(=O)Cn1c(=O)n(CCCC(=O)NCCc2ccc(OC)c(OC)c2)c(=O)c2ccccc21	-26.3%	-80.1*	-7.0%	·	-1.8%	-21.5%
COc1ccccc1NC(=O)/C=C\c1ccco1	58.4%	38.6	·	-1.3%	2.51µM*	·
CCC(=NCc1ccc(F)cc1)c1c(O)n(C)c(=O)n(C)c1=O	39.8µM*	?	·	10µM*	-2.1%	·
CSCCC(c1nnnn1Cc1ccccc1)N1CCC(n2c(=O)[nH]c3ccccc32)CC1 (stereo unspecified)	-26.2%	-90.0*	-19.3%	·	·	-13.9%
CCn1nc(C(=O)OCC(=O)N2CCc3ccccc32)c2ccccc2c1=O	1.8%	60.7	·	-2.9%	20µM*	·
CCOc1ccc(CCNC(=O)CCn2ccc3cc(S(=O)(=O)N4CCCC4)ccc32)cc1	-28.9%	-7.5	·	12.6µM*	-2.3%	·
CCC(c1nnnn1CCc1ccccc1)N(Cc1ccco1)Cc1cc2c(C)ccc(C)c2[nH]c1=O (stereo unspecified)	0.6%	-33.0	?	11.2µM*	?	·
Cc1ccccc1OCCCCCNCCO	-15.7%	25.2	·	?	6.9%	·
CCOC(=O)c1ccc(NS(=O)(=O)c2c(C)n[nH]c2C)cc1	16.9%	-18.8	·	-10.4%	-0.1%	·
COC(=O)C1=C(C)N(Cc2ccc(OC)cc2)C(=O)/C1=C\c1ccco1	-15.7%	-8.0	1.7%	?	12.6µM*	?
CCOC(=O)c1c(-c2ccc(OC)cc2)csc1NC(=O)CSc1ncnc2sccc12	?	-71.0*	·	?	3.1%	·
COc1ccc(N2CCn3c2nc2c3c(=O)n(CCCc3ccccc3)c(=O)n2C)c(OC)c1	12.6µM*	-90.5*	·	14.1µM*	-32.3%	·
CC(=O)Nc1sc2c(c1C#N)CCC2	32.9%	-5.5	-7.5%	-0.8%	5.4%	-12.1%
CN1CCC(N(C)C(=O)c2ccccc2F)CC1	-9.9%	4.4	·	-13.1%	-16.3%	·
CCOC(=O)c1cc2c(=O)n3ccccc3nc2n(Cc2ccco2)c1=NC(=O)c1cccc(C)c1	7.4%	-2.8	-19.0%	·	-30.6%	-28.1%
Cc1ccc(-n2c3c(c(=O)[nH]c2=O)C(NS(=O)(=O)c2ccc(C)cc2)(C(F)(F)F)C(=O)N3)cc1 (stereo unspecified)	-15.2%	12.7	2.2%	19.8%	9.3%	-14.6%
CC1Cc2ccccc2N1C(=O)COC(=O)c1c2c(nc3ccccc13)CCCCC2 (stereo unspecified)	-22.8%	-25.5	?	?	-6.2%	?
O=C(Nc1nc(-c2ccccn2)cs1)c1cccc(S(=O)(=O)N2CCOCC2)c1	-13.9%	0.0	·	3.55µM*	?	·
SMILES	FMDV inh	HCMV antiviral	VACV Venus inh	HCV inh	Sm TGR block	Vaccinia mCherry
OCCCCNCc1ccc(OCc2ccc(Cl)cc2Cl)cc1	·	-14.5	?	6.31µM*	5.8%	28.2µM*
CCC(C)NCCOCCOc1ccc(Cl)c2ccccc12 (stereo unspecified)	0.0%	-11.4	28.2µM*	?	-3.5%	?
Cc1nn2c(-c3ccccc3)nnc2c2ccccc12	36.0%	60.1	·	3.9%	-8.2%	·
Cc1c(C(=N)C(C#N)C#N)c(=N)oc2c1ccc1ccccc12	-4.1%	-74.8*	?	-21.8%	-23.8%	-16.6%
Cc1ccccc1CSCCNC(=S)Nc1ccccc1	25.7%	-82.7*	-18.3%	?	13.2%	i
CCn1c(Oc2ccccc2C)nc2c1c(=O)n(C)c(=O)n2C	-8.6%	-73.6*	·	2.5%	-3.8%	·
Cc1ccc(CCN2CCN=C2N(C)C)cc1	-19.1%	-14.3	-3.3%	7.7%	0.9%	-7.4%
O=C1NC(=O)N(Cc2ccccc2)C(=O)/C1=C/c1cnc(-c2ccccc2)nc1	12.3%	46.6	-0.9%	-5.4%	10µM*	-16.4%
CN(C)C(=O)O/N=C(\N)COc1ccc(C(C)(C)C)cc1	-16.2%	-100.4*	·	?	6.0%	·
COc1ccc(CNCC(O)COCc2cccs2)cc1 (stereo unspecified)	6.0%	35.1	·	8.8%	9.2%[11.4 µM]	·
CSc1ncc(/C=C2/C(=O)NC(=O)N(c3ccc(C(C)C)cc3)C2=O)cn1	-23.2%	37.6	-6.8%	25.3%	11.2µM*	i
C=CC[C@@H](CC(=O)N[C@H](CO)Cc1ccccc1)C(=O)N[C@@H](COC(=O)[C@@H](CC=C)CC(=O)OC(C)(C)C)Cc1c[nH]c2ccccc12	-2.0%	-20.0	-23.0%	?	·	i
COc1ccc(C(=O)NC2CC2)cc1OC1CCN(Cc2cc(C)c(C)cc2C)CC1	-18.5%	13.6	-12.4%	?	-12.7%	i
COc1ccc(-c2coc3c(C(=O)NCC4CC4)cccc23)c(C)c1	?	?	-21.3%	·	·	9.7%
COC(=O)c1ccccc1NC(=O)c1c(C)oc2ncn(C)c(=O)c12	11.9%	-90.9*	-2.7%	·	-1.4%	-3.3%
COC(=O)C(Cc1ccccc1)NCC(=O)Nc1cccc(Cl)c1C (stereo unspecified)	-15.7%	-36.3	·	0.8%	-7.8%	·
CCn1nc(C(=O)N2CCc3ccccc32)c2ccccc2c1=O	0.0%	4.1	-15.4%	6.9%	1.2%	i
O=C1C(=Cc2cccs2)Oc2ccccc21	45.0%	-69.4*	8.5%	-2.7%	·	-16.3%
